Hit rate of the full screen: of about 52,000 compounds, about 4,300 (8.3%) were called active. The entries come from a sample that favours actives as a whole. A number with no mark means an inactive call. Cut-off read from the data, not from the text of the source: active = survival mostly below about 52% (no sharp cut-off); inactive = mostly above about 56%.

This test relates to DeltatarO mutant. In words: growth inhibition of S. aureus wild type versus tarO mutant, primary screen, teichoic acid synthesis inhibitors, RN4220, OD600 (AID 463173). The following applies: OD600, 18 h, stronger effect = lower value, screened at 18.75 µg/mL (by protocol).
Regarding `CCCCNC(=O)c1ccc2c(c1)NC(=O)C(CS(=O)(=O)Cc1ccc(C)cc1)N2` (centres undefined), the survival was 87%.

For the compound `COc1cc(NC(=O)c2cc(-c3ccc4c(c3)OCO4)on2)cc(OC)c1OC`, the survival is 115%.

In the case of `Cc1cccc(C(=O)Nc2c(-c3ccccc3)nc3cc(C)ccn23)c1`, the survival is 27% (active).

For the compound `CC1=C(C(=O)Nc2cccc(C)c2C)C2(CCCCC2)OC1=O`, the survival was 89%.

As to `Cc1cccc(NC(=O)NCCn2c(=O)oc3ccc(C)cc32)c1`, the survival is 71%.

Turning to `CCCC1=Nc2cc(C(=O)NC3CCCCC3)ccc2Sc2ccc(C)cc21`, the survival is 94%.

On to `COc1ccc(NC(=O)C(=O)NCC(c2cccnc2)N2CCc3ccccc32)cc1OC` (centres undefined), for which the survival is 61%.

In the case of `CCOC(=O)c1ccc2oc(=O)n(Cc3ccccc3)c2c1`, the survival was 83%.

Regarding `CCOc1ccc(S(=O)(=O)NC(=O)N(CC)Cc2cc3ccccc3o2)cc1`, the survival was 76%.

Consider `NC(=O)CN(C1CCCCC1)S(=O)(=O)c1ccc(Br)cc1`, for which the survival is 96%.

In the case of `Cc1cc2oc(C(=O)Nc3sc4c(c3C(=O)NCC3CCCO3)CCC4)cc(=O)c2cc1C` (centres undefined), the survival was 36% (active).

As for `Cc1ccc(-c2nnc3ccccc3c2C(=O)Nc2ccc(C)c(F)c2)cc1`, the survival was 80%.

For `Cc1cc(C)nc(NC(=O)COc2ccc(Br)cc2)n1`, the survival is 84%.

On to `CC(=O)c1ccc(N2CCN(C(=O)CCn3cnc4onc(-c5ccc(F)cc5)c4c3=O)CC2)cc1`, for which the survival is -5% (active).

For the compound `COc1ccc(CNC(=O)CCC2N=C3c4ccccc4N=C(SCc4cccc(F)c4)N3C2=O)cc1` (centres undefined), the survival was 117%.

Consider `O=C(c1ccc2c(=O)n(CCc3ccccc3)c(=O)[nH]c2c1)N1CCN(c2ccc(F)cc2)CC1`, for which the survival was 111%.

Consider `CC(=O)c1cc(-c2ccc(F)cc2)n(CCC(=O)Nc2nc3ccc(C)cc3s2)c1C`, for which the survival is 69%.

As to `CCOC(=O)c1c(S(=O)(=O)N2CCCC(C(=O)N(C)Cc3ccccc3)C2)c(C)n(C)c1C` (centres undefined), the survival is 92%.

`Cc1ccc(N2CCN(c3nc4c(S(=O)(=O)c5ccc(C)c(C)c5)nnn4c4ccccc34)CC2)c(C)c1`: the survival was 82%.

As for `COc1ccc(CNC(=O)c2ccc(Cn3c(=O)c4cccn4c4cccnc43)cc2)c(OC)c1`, the survival is 58% (active).

Consider `CCC(=O)N1CCc2cc(S(=O)(=O)NC(Cc3ccccc3)C(=O)Nc3ccc(C)cc3)ccc21` (centres undefined), for which the survival is 64%.

As to `COc1ccccc1NC(=O)c1ccc(-c2nc(COc3ccc(C)cc3)c(C)o2)cc1`, the survival is 83%.

Turning to `CC(C)C(OC(=O)c1cc2occc2n1C(C)C)C(=O)NCC1CCCO1` (centres undefined), the survival was 67%.

For the compound `Cc1cccc(NC(=O)CN2C(=O)C(c3ccc(F)cc3)=NC23CCCCCC3)c1`, the survival is 87%.

`CCOc1ccc(N2CC(c3nc4ccccc4n3CC(C)C)CC2=O)cc1` (centres undefined): the survival was 56%.

For the compound `Cc1ccc(NC(=O)Cn2nc(C(F)(F)F)c3c2CCCC3)cc1`, the survival is 120%.

Take `Cc1ccc(-n2c3nc(=O)[nH]c(=O)c-3cc3c(C)nn(-c4ccccc4)c32)cc1Cl`: the survival was 85%.

For `CCN1CCN(CCCNC(=O)c2ccc3c(c2)sc2nc(-c4ccc(OC)cc4)cn23)CC1`, the survival is 72%.

As for `Cc1ccc(NC(=O)C2CCC(CNS(=O)(=O)c3ccc4c(c3)C(C)(C)C(=O)N4C)CC2)cc1` (centres undefined), the survival was 67% (active).

As to `CCCCn1c(=O)c2oc3ccccc3c2n(CC(=O)Nc2cccc(Cl)c2C)c1=O`, the survival was 52%.

For the compound `Cc1ccc(C)c(NC(=O)CCc2nc3cccnc3n2Cc2cccs2)c1`, the survival was 73%.

For `Cc1c(CCNC(=O)c2ccc(C(C)(C)C)cc2)sc2nc(-c3ccc(F)cc3)nn12`, the survival was 82%.

With `COc1ccccc1OC(C)C(=O)Nc1cccc(-c2nc3ccccc3s2)c1` (centres undefined), the survival is 37% (active).

For the compound `CCc1ccc(NCc2cccn2-c2nnc(N3CCCCCC3)s2)cc1`, the survival is -6% (active).

`Cc1ccc2c(c1)-c1c(cnn1CC(=O)N1CCN(c3ccccc3F)CC1)CO2`: the survival was 73%.

Consider `Cc1ccc(NC(=O)Nc2nc3c(s2)CCCCCC3)cc1C`, for which the survival was 69%.

As for `Cc1ccc(-n2c(=O)c3c(c4cc(C)ccc4n3C)n(CC(=O)N3CCCC3)c2=O)cc1`, the survival was 71%.

As for `Cc1cc(N2CCN(c3cccc(C(F)(F)F)c3)CC2)n2nc(-c3ccccc3)nc2n1`, the survival is 41% (active).

As to `COc1cccc(Cn2c(=O)n(Cc3ccco3)c(=O)c3oc4ccccc4c32)c1`, the survival is 66%.

For `Cc1c(NC(=O)c2cc([N+](=O)[O-])ccc2N2CCOCC2)cccc1-c1nc2ccccc2o1`, the survival was 50%.

For the compound `COc1cc(C(=O)n2nc(C)c(Sc3ccc(Cl)cc3)c2C)cc(OC)c1OC`, the survival was 57%.

With `CC(C)CNCC1OCc2ccccc2CO1`, the survival is 98%.

For the compound `COc1ccccc1C(=O)Nc1ccc(-c2nc3ccccc3s2)c(C)c1`, the survival is 83%.

Take `COc1cccc(CNC(=O)CSc2nc3ccccc3nc2Cc2ccc(C)cc2)c1OC`: the survival is 74%.

Regarding `CCCCCOc1ccc(Cn2c(=O)oc3ccc(C)cc32)cc1OC`, the survival is 4% (active).

`CC(=O)c1c(C)oc2ccc(N(C(=O)Oc3ccccc3)S(=O)(=O)c3ccc(Cl)cc3)cc12`: the survival was 75%.

In the case of `CC1=C(C(=O)Nc2cccc(Cl)c2C)C2(CCCCCC2)OC1=O`, the survival is 0% (active).

Turning to `CCCCCOc1ccccc1CN1C(=O)C(=O)c2cc(C)ccc21`, the survival was 151%.

As to `Cc1ccccc1-c1nnc(SCC(=O)N2CCCc3ccccc32)o1`, the survival was 9% (active).

Turning to `COC(=O)c1cccc(Nc2c(-c3ccc(OC)cc3)nc3nc[nH]n23)c1`, the survival is 64%.

With `COc1ccccc1NC(=O)c1cc2c([nH]c1=O)CC(C)(C)CC2=O`, the survival is 90%.

For `CCc1cccc(C)c1NC(=O)C1CCN(c2nnc(C)c3c(C)n(-c4ccccc4)nc23)CC1`, the survival is 77%.

As to `CCc1ccc(C(=O)CC2(O)C(=O)N(C(C)C)c3ccccc32)cc1` (centres undefined), the survival was 79%.

With `O=C(NCCS(=O)(=O)N1CCN(c2ccc(F)cc2)CC1)C(c1ccccc1)c1ccccc1`, the survival was 113%.

Consider `CCCc1cnc2c(c1SCC(=O)N1CCC(C)CC1)c(=O)n(C)c(=O)n2C`, for which the survival is 96%.

For the compound `CCNC(=O)c1cc2n(n1)CCCN(Cc1ccc(C)cc1)C2=O`, the survival was 49%.

In the case of `O=C(Nc1nccs1)c1cccc(C(=O)Nc2nccs2)c1`, the survival was 98%.

For `CCOC(=O)c1c(-c2ccccc2)csc1NC(=O)c1nc(S(=O)(=O)CC)ncc1Cl`, the survival is 11% (active).

Regarding `O=C(Cc1ccc(NC(=O)N2CCCCc3ccccc32)cc1)Nc1ccccc1Br`, the survival is 73%.

(Values after PubChem BioAssay AID463173 (ICCB-Longwood Screening Facility, Harvard Medical School, 2010).)
